Records with an inconclusive call do not appear. Calls of active or inactive are those of the source. Unless noted, the call rests on the fitted dose curve; in most records, active means well fitted curve in the direction sought with a large enough effect in the repeat runs; inconclusive means weak or mixed curves; inactive means no such curve, though single readings can be large; an effect the other way counts as inactive or inconclusive.
Legend:
[1] = qHTS assay to identify small molecule agonists of the RXR signaling pathway - cell viability counter screen (AID 1159529);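 further: HEK 293T cells carrying an RXR-alpha UAS beta-lactamase reporter; nearly all actives have a fitted effect of over 50% in size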
Outline: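 Same-well viability check after the LiveBLAzer FRET read: CellTiter-Glo added, luminescence measured after 30 min at room temperature. Reporter HEK 293T cells had been treated with compounds for 16 hr following a 5 hr preincubation.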

[2] = qHTS assay to identify small molecule antagonists of the retinoid acid receptor (RAR) signaling pathway - cell viability counter screen (AID 1159551); further: nearly all actives have a fitted effect of over 35% in size
Outline: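 Cells (C3RL4) are plated, incubated overnight, dosed with compound in DMSO, then given retinol at 1 uM final. After 6 h at 37 C, CellTiter-Glo is added and luminescence read following 30 min at room temperature.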

[3] = qHTS assay to identify small molecule antagonists of the retinoic acid receptor (RAR) signaling pathway (AID 1159552; further: nearly all actives have a fitted effect of over 50% in size)
Outline: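 Readout: luciferase luminescence, 30 min post-reagent at RT. Setup: C3RL4 RARE reporter cells, compounds plus retinol 1 uM final, 6 hr incubation at 37 C and 5% CO2.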

[4] = qHTS assay to identify small molecule agonists of the retinoic acid receptor (RAR) signaling pathway (AID 1159553); further: potency means the concentration at half of the fitted maximal effect
Outline: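 Seed C3RL4 reporter cells at 1,000 per well and incubate overnight at 37 C. Add compounds in DMSO, incubate 6 hr. Add luciferase reagent, wait 30 min at room temperature, read luminescence.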

[5] = qHTS assay to identify small molecule antagonists of the estrogen related receptor (ERR) signaling pathway from Tox21 library - cell viability counter screen (AID 1224834); further: nearly all actives have a fitted effect of over 30% in size
Outline: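 ERR cells, 2,000/well; 6 h settle at 37 C/5% CO2; pin-tool compound transfer in DMSO; 17.5 h at 37 C; CellTiter-Fluor, 30 min; fluorescence intensity.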

[6] = target: Luciferin 4-monooxygenase (Photinus pyralis) (UniProt P08659); assay: qHTS assay to identify small molecule inhibitors of firefly luciferase (AID 1224835); further: nearly all actives have a fitted effect of over 25% in size; further: potency means the concentration at half of the fitted maximal effect
Outline: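 Inhibition of purified Photinus luciferase is measured by luminescence. Substrate levels (D-luciferin, ATP) sit at their KM values. Each compound is tested in a concentration series.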

[7] = qHTS assay to identify small molecule agonists of the constitutive androstane receptor (CAR) signaling pathway - cell viability counter screen (AID 1224836); further: nearly all actives have a fitted effect of over 45% in size
Outline: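 Compound titrations (15 concentrations) went onto HepG2-CYP2B6-hCAR cells 4 h after seeding, alongside PK11195 at a final 0.75 uM; a 23 h, 37 C/5% CO2 incubation preceded CellTiter-Fluor viability measurement.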

[8] = qHTS assay to identify small molecule antagonists of the constitutive androstane receptor (CAR) signaling pathway - cell viability counter screen (AID 1224837); further: nearly all actives have a fitted effect of over 45% in size
Outline: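 Viability was measured with CellTiter-Fluor in a HepG2 line carrying stably transfected hCAR and a CYP2B6-2.2kb construct. Cells were exposed for 23 hr at 37 C to 15 compound concentrations with 50 nM CITCO as agonist.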

[9] = target: Nuclear receptor subfamily 1 group I member 3 (Homo sapiens) (UniProt Q14994); assay: qHTS assay to identify small molecule antagonists of the constitutive androstane receptor (CAR) signaling pathway (AID 1224838);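 further: HepG2 cells stably expressing hCAR with CYP2B6 luciferase reporter stimulated by CITCO; nearly all actives have a fitted effect of over 40% in size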
Outline: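 Antagonist mode used CITCO at a final 50 nM to activate CAR in human hepatoma HepG2 cells carrying stable hCAR and a 2.2 kb CYP2B6 promoter-luciferase construct. Compounds were tested at 15 concentrations over 24 h, with luminescence as the end point.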

[10] = target: Nuclear receptor subfamily 1 group I member 3 (Homo sapiens) (UniProt Q14994); assay: qHTS assay to identify small molecule agonists of the constitutive androstane receptor (CAR) signaling pathway (AID 1224839); further: nearly all actives have a fitted effect of over 15% in size; further: potency means the concentration at half of the fitted maximal effect
Outline: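 In this screen, CAR-driven CYP2B6 promoter activity is measured by luminescence in HepG2-CYP2B6-hCAR cells after 24 h with test compounds and 0.75 uM PK11195 (final concentration).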

[11] = qHTS assay to identify small molecule antagonists of the estrogen related receptor signaling pathway with the pleiotropic PPARgamma coactivator (PGC) from Tox21 10K library - cell viability counter screen (AID 1224840; active means well fitted cell-killing curve with a large enough effect in the repeat runs, not every such curve was filed as active; further: nearly all actives have a fitted effect of over 40% in size)
Outline: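 Multiplexed viability counter screen in the PGC/ERR cell line: cells treated with DMSO-dissolved compounds for 17.5 hours at 37 C, then viability measured as CellTiter-Fluor fluorescence.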

[12] = qHTS assay to identify small molecule antagonists of the estrogen related receptor signaling pathway with the pleiotropic PPARgamma coactivator (PGC) from Tox21 10K library (AID 1224841; call rule not given here; further: actives are mostly falling curves and most rising ones were filed inactive; nearly all actives have a fitted effect of over 50% in size)
Outline: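 Steps: plate 2,000 PGC/ERR cells per well; incubate 6 h at 37 C with 5% CO2; transfer compounds from DMSO stocks by pin tool; incubate 18 h at 37 C; add One-Glo; measure luminescence 30 min later.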

[13] = qHTS assay to identify small molecule agonists of the estrogen related receptor signaling pathway with the pleiotropic PPARgamma coactivator (PGC) from Tox21 10K library (AID 1224842); further: nearly all actives have a fitted effect of over 15% in size
Outline: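 Luminescence from One-Glo (30 min, room temperature) measured after PGC/ERR cells had 18 h at 37 C with pinned compound (23 nL in DMSO). Cells had been seeded at 2,000 per well and pre-incubated 6 h.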

[14] = qHTS assay to identify small molecule agonists of the hypoxia (HIF-1) signaling pathway - cell viability counter screen (AID 1224844; calls by dose curve; further: nearly all actives have a fitted effect of over 50% in size)
Outline: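 Cytotoxicity was measured in parallel with the HRE-driven beta-lactamase readout: after 17 hrs of compound exposure at 37C, HRE-bla ME-180 cells received CellTiter-Glo and luminescence was recorded 30 min later.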

[15] = qHTS assay to identify small molecule agonists of H2AX (AID 1224845; active means well fitted activation curve with a large enough effect in the signal ratio in the repeat runs, not every such curve was filed as active; the % refers to the signal ratio)
Outline: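 Phospho-H2AX Ser139 measured by HTRF (ex 320 nm; em 665 and 620 nm) after 24 hr antibody incubation. Compounds, 15 concentrations, 0.76% DMSO, were applied to CHO-K1 cells for 3hr at 37C before lysis.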

[16] = qHTS assay to identify small molecule agonists of H2AX - cell viability counter screen (AID 1224847; calls by dose curve; further: top concentration of the series differs between compounds; nearly all actives have a fitted effect of over 30% in size)
Outline: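 Read-out: CellTiter-Glo luminescence, 30 min RT. Cells: wild-type CHO-K1, 1000/well, 10% FBS, plated overnight at 37C. Treatment: 15 concentrations, 3 hr, 37C, 0.76% DMSO.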

[17] = qHTS assay to identify small molecule antagonists of the estrogen related receptor (ERR) signaling pathway from Tox21 library (AID 1224848); further: nearly all actives have a fitted effect of over 50% in size
Outline: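 Luciferase luminescence (ONE-Glo, 30 min room temperature) was the read-out. Cells of the NTP-supplied ERR line, 2,000 per well, were given 6 h at 37 C before compound addition in DMSO and 18 h exposure at 37 C.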

[18] = qHTS assay to identify small molecule agonists of the estrogen related receptor (ERR) signaling pathway from Tox21 library (AID 1224849; calls by dose curve; further: nearly all actives have a fitted effect of over 15% in size); conditions: ERR reporter cell line, ONE-Glo luciferase, 18 h; at 92.4 µM (top of the series) unless noted
Outline: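 Cells carrying the ERR reporter were plated and allowed to settle for 6 h, exposed to library compounds for 18 h at 37 C, then lysed with ONE-Glo and luminescence measured.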

[19] = target: Thyrotropin receptor (Homo sapiens) (UniProt P16473); assay: qHTS assay to identify small molecule agonists of the thyroid stimulating hormone receptor (TSHR) signaling pathway (AID 1224843; calls by dose curve; further: nearly all actives have a fitted effect of over 45% in size)
Outline: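 Agonist activity read as cAMP rise via d2/cryptate HTRF competition, 1 h room-temperature detection, in HEK293 cells expressing TSHR. Fifteen-point titrations, each run in triplicate, with a 30 min room-temperature incubation beforehand.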

[20] = qHTS assay to identify small molecule agonists of the hypoxia (HIF-1) signaling pathway (AID 1224846; active means well fitted activation curve with a large enough effect in the signal ratio in the repeat runs, not every such curve was filed as active; the % refers to the signal ratio)
Outline: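 Compounds from the Tox21 10K library, dissolved in DMSO, are tested for induction of a hypoxia response element–controlled beta-lactamase reporter in ME-180 cells. Exposure lasts 17 hrs at 37C after a 5 hr settling period, followed by CCF4-AM FRET substrate.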
On the % scale 0 is the no-effect control and ±100 the full control effect.

Thyrotropin receptor (Homo sapiens), sequence (P16473 whole entry, looked up): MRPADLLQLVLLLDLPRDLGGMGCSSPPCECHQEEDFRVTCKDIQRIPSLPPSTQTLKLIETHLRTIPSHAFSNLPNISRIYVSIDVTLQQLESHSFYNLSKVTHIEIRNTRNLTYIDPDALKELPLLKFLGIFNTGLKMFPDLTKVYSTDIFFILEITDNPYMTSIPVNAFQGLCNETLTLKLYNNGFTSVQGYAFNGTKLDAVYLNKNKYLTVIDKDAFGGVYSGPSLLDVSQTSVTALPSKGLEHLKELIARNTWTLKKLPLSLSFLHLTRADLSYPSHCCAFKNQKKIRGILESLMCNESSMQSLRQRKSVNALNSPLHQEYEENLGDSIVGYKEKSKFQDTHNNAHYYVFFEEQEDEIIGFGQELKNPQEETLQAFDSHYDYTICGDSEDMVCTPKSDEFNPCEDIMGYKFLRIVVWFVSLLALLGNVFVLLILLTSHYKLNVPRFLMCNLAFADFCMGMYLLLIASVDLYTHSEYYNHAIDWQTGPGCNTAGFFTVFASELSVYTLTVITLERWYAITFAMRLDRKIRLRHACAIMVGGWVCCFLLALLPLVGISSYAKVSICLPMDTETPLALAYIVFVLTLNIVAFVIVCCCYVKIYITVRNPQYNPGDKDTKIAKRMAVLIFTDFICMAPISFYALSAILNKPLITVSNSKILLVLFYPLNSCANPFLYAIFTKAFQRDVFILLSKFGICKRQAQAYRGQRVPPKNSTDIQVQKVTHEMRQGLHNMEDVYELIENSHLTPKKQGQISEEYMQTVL
Luciferin 4-monooxygenase (Photinus pyralis), sequence (P08659 whole entry, looked up): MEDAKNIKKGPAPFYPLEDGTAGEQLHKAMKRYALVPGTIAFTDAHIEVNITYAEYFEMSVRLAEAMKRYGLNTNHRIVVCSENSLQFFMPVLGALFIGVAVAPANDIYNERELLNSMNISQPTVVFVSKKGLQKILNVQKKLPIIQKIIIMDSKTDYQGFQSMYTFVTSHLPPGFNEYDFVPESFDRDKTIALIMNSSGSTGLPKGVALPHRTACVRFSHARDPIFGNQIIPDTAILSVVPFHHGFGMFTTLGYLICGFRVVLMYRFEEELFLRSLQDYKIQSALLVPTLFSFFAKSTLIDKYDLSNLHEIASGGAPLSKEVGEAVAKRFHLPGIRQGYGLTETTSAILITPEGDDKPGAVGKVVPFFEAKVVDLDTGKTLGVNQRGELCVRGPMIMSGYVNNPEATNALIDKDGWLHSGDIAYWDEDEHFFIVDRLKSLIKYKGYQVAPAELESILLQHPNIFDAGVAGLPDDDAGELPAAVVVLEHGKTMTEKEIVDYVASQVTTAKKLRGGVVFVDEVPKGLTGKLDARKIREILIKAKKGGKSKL
Nuclear receptor subfamily 1 group I member 3 (Homo sapiens), sequence (Q14994 whole entry, looked up): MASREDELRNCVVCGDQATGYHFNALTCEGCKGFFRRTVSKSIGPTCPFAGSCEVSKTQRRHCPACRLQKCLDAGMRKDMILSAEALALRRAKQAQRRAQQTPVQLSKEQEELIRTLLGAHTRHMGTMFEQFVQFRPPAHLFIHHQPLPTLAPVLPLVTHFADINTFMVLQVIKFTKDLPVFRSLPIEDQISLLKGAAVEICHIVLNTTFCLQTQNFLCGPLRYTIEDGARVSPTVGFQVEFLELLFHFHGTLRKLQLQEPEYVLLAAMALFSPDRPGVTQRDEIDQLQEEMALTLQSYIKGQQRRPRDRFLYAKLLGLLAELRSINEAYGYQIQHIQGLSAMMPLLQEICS

CC(CN1CC(=O)NC(=O)C1)N1CC(=O)NC(=O)C1 (centres undefined)
inactive: Potency [1] | outcome [2] | outcome [3] | Potency [4] | outcome [5] | Potency [6] | outcome [7] | outcome [8] | outcome [9] | Potency [10] | outcome [11] | Potency [12] | Potency [13] | outcome [14] | outcome [15] | outcome [16] | outcome [17] | activity change, positive = activation [18] -5.55%

C/C(=N\O)c1ccc(OCC(=O)N2CCCCC2)cc1
inactive: Potency [1] | outcome [2] | outcome [3] | outcome [5] | outcome [7] | outcome [8] | outcome [9] | outcome [11] | Potency [19] | outcome [14] | outcome [15] | outcome [16]
active: Potency [4] 3.76 µM | Potency [6] 12.3 µM | Potency [10] 4.22 µM

Cc1ccc(Br)cc1
inactive: Potency [1] | outcome [2] | outcome [3] | Potency [4] | outcome [5] | Potency [6] | outcome [7] | outcome [8] | outcome [9] | Potency [10] | outcome [11] | Potency [19] | outcome [14] | outcome [15] | outcome [20] | outcome [16]

CCc1ncc(C)[nH]1
inactive: Potency [1] | outcome [2] | outcome [3] | Potency [4] | outcome [5] | Potency [6] | outcome [7] | outcome [8] | outcome [9] | Potency [10] | outcome [11] | Potency [19] | outcome [14] | outcome [15] | outcome [20]

O=C1c2ccccc2C(=O)N1CO
inactive: Potency [1] | outcome [2] | outcome [3] | Potency [4] | outcome [5] | Potency [6] | outcome [7] | outcome [8] | outcome [9] | Potency [10] | outcome [11] | Potency [19] | outcome [14] | outcome [20]

C=CCON/C(CCC)=C1\C(=O)CC(C)(C)C(C(=O)OC)=C1O
inactive: Potency [1] | outcome [2] | outcome [3] | Potency [4] | outcome [5] | Potency [6] | outcome [7] | outcome [8] | outcome [9] | Potency [10] | outcome [11] | Potency [19] | outcome [14] | outcome [20]

NC[C@H]1O[C@H](O[C@H]2[C@H](O)[C@@H](O[C@H]3O[C@H](CO)[C@@H](O)[C@H](N)[C@H]3O)[C@H](N)C[C@@H]2N)[C@H](N)[C@@H](O)[C@@H]1O
inactive: activity change, negative = cytotoxicity [1] 3.13% [at 15.8 µM] | activity change, negative = cytotoxicity [2] -1.43% [at 19 µM] | activity, negative = inhibition [3] -0.0699% [at 19 µM] | Potency [4] | viability change, negative = cytotoxic [5] 2% [at 19 µM] | activity change, negative = inhibition [6] -4.17% [at 23.6 µM] | viability change, negative = cytotoxic [7] -10.3% [at 19 µM] | activity change, negative = cytotoxicity [8] -13.6% [at 19 µM] | viability change, negative = cytotoxic [11] 1.41% [at 19 µM] | activation [19] -7.89% [at 19 µM] | activity change, negative = cytotoxicity [14] 6.36% [at 15.8 µM] | activation (H2AX phosphorylation) [15] -4.26% [at 31.6 µM] | activation [20] -0.993% [at 15.8 µM] | activity change, negative = cytotoxicity [16] -0.161% [at 31.6 µM]

C/C=C(\C)C=O
inactive: Potency [1] | outcome [2] | outcome [3] | Potency [4] | outcome [5] | Potency [6] | outcome [7] | outcome [8] | outcome [11] | Potency [19] | outcome [14] | outcome [15] | outcome [16]

COC(C)(C)CC(C)=O
inactive: Potency [1] | outcome [2] | outcome [3] | Potency [4] | outcome [5] | Potency [6] | outcome [7] | outcome [9] | Potency [10] | outcome [11] | outcome [14] | outcome [15] | outcome [20]

COC(=O)c1ccc(C(=O)O)cc1
inactive: Potency [1] | outcome [2] | outcome [3] | Potency [4] | outcome [5] | Potency [6] | outcome [7] | outcome [8] | outcome [11] | Potency [19] | outcome [14] | outcome [20] | outcome [16]

O=c1[nH]c(=O)c2cn[nH]c2[nH]1
inactive: Potency [1] | outcome [2] | outcome [3] | Potency [4] | outcome [5] | Potency [6] | outcome [7] | outcome [9] | Potency [10] | outcome [11] | Potency [12] | outcome [14] | outcome [15] | outcome [20] | activity change, positive = activation [18] -22.5%

CC12CCCC=C1C(=O)OC2=O (centres undefined)
inactive: Potency [1] | outcome [2] | outcome [3] | Potency [4] | outcome [5] | Potency [6] | outcome [7] | outcome [8] | Potency [19] | outcome [14] | outcome [15] | outcome [20] | outcome [16]

CCO[Si](CC(C)C)(OCC)OCC
inactive: Potency [1] | outcome [2] | outcome [3] | Potency [4] | outcome [5] | Potency [6] | outcome [7] | outcome [8] | outcome [11] | Potency [12] | outcome [14] | outcome [15] | outcome [16] | activity change, positive = activation [18] -27.2%

CCCC(=O)OC
inactive: Potency [1] | outcome [2] | outcome [3] | Potency [4] | outcome [5] | Potency [6] | outcome [7] | outcome [8] | outcome [11] | Potency [19] | outcome [14] | outcome [15]

Cc1cccc(N)n1
inactive: Potency [1] | outcome [2] | outcome [3] | Potency [4] | outcome [5] | Potency [6] | outcome [7] | outcome [8] | outcome [11] | Potency [19] | outcome [14] | outcome [15] | outcome [20] | outcome [16]

NNC(=O)CCCCC(=O)NN
inactive: Potency [1] | outcome [2] | outcome [3] | Potency [4] | outcome [5] | Potency [6] | outcome [7] | outcome [9] | Potency [10] | Potency [12] | Potency [13] | outcome [14] | outcome [15] | outcome [20] | outcome [16] | outcome [17] | activity change, positive = activation [18] 0.359%

CC(=O)SC[C@@H](C)C(=O)N1CCC[C@H]1C(=O)N[C@@H](Cc1ccccc1)C(=O)O
inactive: Potency [1] | outcome [2] | outcome [3] | Potency [4] | outcome [5] | Potency [6] | outcome [7] | outcome [8] | Potency [12] | Potency [13] | Potency [19] | outcome [14] | outcome [15] | outcome [17] | activity change, positive = activation [18] 7.31% [at 42.5 µM]

O=C(O)Cc1ccccc1Oc1ccc(Cl)cc1Cl
inactive: Potency [1] | outcome [2] | outcome [3] | Potency [4] | outcome [5] | Potency [6] | outcome [7] | outcome [8] | outcome [11] | Potency [19] | outcome [14] | outcome [15] | outcome [20] | outcome [16]

— PubChem BioAssay (Tox21)
